We go through one molecule from PubChem BioAssay AID1342 (University of Pittsburgh Molecular Library Screening Center, 2008).

The structures appear in SMILES notation. Values without a mark were called inactive. The rule behind the calls is not given here.

This assay is described as follows: fluorescence polarization artefacts, biochemical, 57K campaign, artefact control, dose response (AID 1342). Particulars: PKD fluorescence polarization interference counter-screen.

Consider `C/C(=N\Nc1ncc(Cl)cc1Cl)c1ccccn1`, for which the IC50 is 16.7 µM.
